Screening results as filed in PubChem.
Rows were chosen to be rich in hits. Some 0.7% of all compounds tested hit in one or more screens of this group.
BioA inh: M. tuberculosis BioA enzyme inhibitors, primary screen, biochemical, plate reader, single point, HTS | AID 602481, 2012 | purified M. tuberculosis BioA enzyme | hit rate 0.096% among 360,000 | 7,8-diaminopelargonic acid synthase BioA (Mycobacterium tuberculosis) | inhibition, % at 9.99 µM; in the data active = inhibition above about 40%
3CLpro inhibitor: SARS-CoV 3CLpro protease inhibitors, primary screen, biochemical, quenched FRET. Replicase polyprotein 1ab (Severe acute respiratory syndrome coronavirus), P0C6X7. recombinant SARS-CoV 3CLpro, quenched FRET peptide cleavage. inhibition, % at 6 µM. hit rate 0.14% among 290,000. AID 1706, 2009; in the data active = inhibition above about 12%
DUSP3 inh: VHR1 phosphatase inhibitors, primary screen, biochemical, absorbance, uHTS | hit rate 0.52% among 290,000 | recombinant VHR phosphatase, pNPP absorbance | inhibition, % at 13.3 µM; in the data active = inhibition above about 50%
Target sequence (P51452 whole entry, looked up): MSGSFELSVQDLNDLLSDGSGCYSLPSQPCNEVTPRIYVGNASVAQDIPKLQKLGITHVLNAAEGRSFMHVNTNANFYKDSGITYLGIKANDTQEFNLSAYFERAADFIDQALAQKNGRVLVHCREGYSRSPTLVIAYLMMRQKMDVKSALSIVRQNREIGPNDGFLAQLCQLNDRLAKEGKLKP
Mtb hypoxia rep: PubChem AID 1159583. hit rate 0.1% among 300,000. fluorescence inhibition, % (no concentration beside the values). M. tuberculosis hypoxia-regulated fluorescent reporter, fluorescence; in the data active = fluorescence inhibition mostly above about 23%, no sharp cut-off; inactive = mostly below about 17%
FadD28 FP inh: inhibitors of FadD28 bisubstrate probe binding, primary screen, biochemical, fluorescence polarization, single point; inhibition, % at 12.5 µM; hit rate 0.22% among 360,000; AID 588549, 2011; in the data active = inhibition above about 8.5%, passing the limit was not always enough
A number is an active result; i = inactive; nt = no result given.

SMILES | BioA inh | 3CLpro inhibitor | DUSP3 inh | Mtb hypoxia rep | FadD28 FP inh
O=C(O)Cn1cc(/C=C2\C(=O)NC(=O)N(c3ccc(Cl)cc3)C2=O)c2ccccc21 | i | i | i | i | i
C=CCN1CCc2c(cc(O)c(O)c2Br)C(c2ccccc2)C1 (centres undefined) | nt | nt | nt | i | nt
O=C(NN=Cc1ccc(-c2cccc(C(F)(F)F)c2)o1)c1ccccc1Br | nt | nt | nt | i | nt
COc1ccc(CC2CN3C(=NCC3Cc3ccccc3)N2CCNC(=O)CCC2CCCCC2)cc1 (centres undefined) | nt | nt | nt | i | nt
C=CC[N+]1(C)CC[C@]23c4c5ccc(O)c4OC2C(=O)CC[C@@]3(O)C1C5 (some centres undefined) | nt | nt | nt | i | nt
Cc1ccc(S(=O)(=O)Nc2ccc3c(c2)C(=O)N(C(C)CO)CC(C)C(CN(C)Cc2ccc(-c4ccccc4)cc2)O3)cc1 (centres undefined) | nt | nt | nt | i | nt
OC(CNCc1ccccc1)COc1ccccc1 (centres undefined) | i | nt | nt | i | i
CC1CCC(CN2C(Nc3ccccc3)=NCC2Cc2ccccc2)CC1 (centres undefined) | nt | nt | nt | i | nt
CCc1ccc(S(=O)(=O)Nc2ccc(O)c3c(=O)cc(-c4ccccc4Cl)oc23)cc1 | i | nt | i | i | i
Cc1cc(/C=C2/NC(=O)N(c3ccccc3)C2=O)c(C)n1-c1cccnc1 | i | i | i | nt | i
CCOC(=O)/C(C#N)=C/Nc1cc(OC)ccc1OC | nt | i | i | i | i
COc1ccc(C(=O)c2c3ccccc3[n+]([O-])n2CCC(N)=O)cc1 | i | nt | nt | i | i
CC=C(C)C(=O)OC1C(O)c2c(ccc3ccc(=O)oc23)OC1(C)C (centres undefined) | nt | nt | nt | i | nt
CCOc1ccc(N2CC(O)=C(c3nc4ccccc4c(=O)[nH]3)C2=N)cc1 | nt | i | 55.5 | i | i
O=C(N/N=C/c1ccc(F)cc1)c1sccc1OCc1ccc(F)cc1 | i | i | i | nt | i
COc1ccc(C2C=CCN(C(=O)CC(C)C)CC(=O)N2Cc2ccc(F)cc2)cc1 (centres undefined) | nt | nt | nt | i | nt
Fc1cccc(Cl)c1Cn1nnc(-c2ccc(N3CCOCC3)cc2)n1 | i | i | i | i | i
Cc1ccccc1Cc1c(C)nc2nc(SCC(=O)NCCCN3CCCCC3)nn2c1C | i | i | 58 | i | nt
COc1ccc(-n2c(SCC(=O)N(C)c3ccccc3)nc3c([nH]c4ccccc43)c2=O)cc1OC | i | i | i | i | i
CCOC(=O)CSc1nc2c(c(=O)n1-c1ccc(OCC)cc1)SCC2 | i | i | i | i | i
COc1cc(/C=C(\C#N)C(=O)c2ccc(O)c(O)c2)cc(I)c1O | i | nt | nt | nt | 12
CC(C)NC(=O)c1ccc(CSCc2ccccc2Cl)o1 | i | i | 57 | i | i
O=C(NCCCN1CCCCC1)c1ccc(CS(=O)c2ccc(F)cc2)o1 (centres undefined) | i | i | 52 | i | i
COc1ccc(C(=O)NCc2ccc(C)cc2)cc1S(=O)(=O)N1CCCc2ccccc21 | i | i | i | i | 9.9
COc1ccc(C2C=CCN(C(=O)C3CCCCC3)CC(=O)N2Cc2ccc(F)cc2)cc1 (centres undefined) | nt | nt | nt | i | nt
SMILES | BioA inh | 3CLpro inhibitor | DUSP3 inh | Mtb hypoxia rep | FadD28 FP inh
O=C(NCc1ccc2c(c1)OCO2)c1c(Cl)cccc1Cl | i | i | 55.5 | i | i
Cc1cccc(N(C(=O)CNC(=O)c2cccs2)C(C(=O)NC2CCCC2)c2cccnc2)c1 (centres undefined) | i | i | 56.7 | i | i
O=S(=O)(O)c1cc(Cl)cc(N=Nc2ccc(O)cc2O)c1O | nt | nt | nt | nt | 34.4
O=C(Nc1cccc(S(=O)(=O)NC2=NCCC2)c1)c1cc(-c2ccco2)nc2ccccc12 | i | i | 52 | i | i
Cc1cc(NS(=O)(=O)c2ccc(Nc3nc(-c4ccc(C)c(C)c4)cs3)cc2)no1 | nt | i | i | i | i
Cc1c(C(=O)N2CCCCC2)c(S(=O)(=O)N(C)Cc2ccccc2)c(C)n1C | i | i | 54.2 | i | i
Cc1ccc(N(C(=O)c2ccco2)C(C(=O)NC2CCCC2)c2cccnc2)cc1C (centres undefined) | i | i | i | i | i
Cc1c(C(=O)N2CCCC2)oc2c1-c1nn(CC(=O)NCCCN3CCCCC3C)cc1CC2 (centres undefined) | i | i | 55.6 | i | i
CCN1/C(=C/c2ccc3cc(C)ccc3[n+]2CC)Sc2cc(C)c(C)cc21 | nt | i | i | 39.9 | i
Cc1cccc(NC(=O)CN2C(=O)N/C(=C/c3cc(C)n(-c4ccncc4)c3C)C2=O)c1 | i | i | i | i | 11
Cc1cc(N)n(-c2ccc(Oc3ccccc3)c(S(=O)(=O)O)c2)n1 | nt | i | i | i | 14
O=C(COC(=O)c1cccnc1)Nc1ccccc1 | i | i | 57.3 | nt | i
Cc1cc2c(cc1C)C(c1cc(Br)ccc1F)CC(=O)N2 (centres undefined) | nt | i | i | i | i
COCC(=O)N(Cc1cc2ccc(C)c(C)c2n2nnnc12)C1CCCC1 | nt | i | 54.4 | i | i
CCN1C(C#N)=C(C#N)N=C(C)CC1(C)C | nt | i | 52.9 | i | i
O=c1ccc(-c2ccc(S(=O)(=O)N3CCN(c4ccccc4)CC3)o2)n[nH]1 | i | i | i | i | i
O=C(c1ccco1)N(Cc1ccc([N+](=O)[O-])cc1)c1ccc(Br)cc1 | i | 13 | i | i | i
O=C(/C=C/c1ccccc1Cl)Nc1ccncc1 | i | i | i | nt | i
O=S(=O)(NCC(Nc1ccc(Cl)cc1)c1ccccc1)c1ccccc1 (centres undefined) | i | i | i | i | i
O=C(N/N=C/c1cccc([N+](=O)[O-])c1)c1cc(-c2ccc3c(c2)OCO3)n[nH]1 | i | i | 51.4 | nt | i
CN(C)CCCNS(=O)(=O)c1ccc(-n2nnc3ccccc32)c([N+](=O)[O-])c1 | i | i | 58.5 | i | i
COC(=O)C1=C(c2cccc(OC)c2OC)CC2CCC1N2C(=O)N1CCCCC1 (centres undefined) | nt | nt | nt | i | nt
Cc1cccc(NC(=O)CN2C(=O)S/C(=C\c3ccc(O)c([N+](=O)[O-])c3)C2=O)c1 | nt | i | i | i | 85
COc1ccc(C(=O)C2CCCN(C3CSCCSC3)C2)c(OC)c1 (centres undefined) | i | i | 57 | nt | i
CN(C)S(=O)(=O)c1ccc(C(=O)OCC(=O)NC(=O)NC2CCCC2)cc1 | i | nt | nt | 31 | i
FC(F)(F)c1ccccc1C=NN1CCN(Cc2ccccc2)CC1 | nt | nt | nt | i | nt
CCc1ccccc1NC(=O)CN(C)C(=O)CSc1nnc(Nc2cccc(C)c2C)s1 | i | i | i | i | 29
Oc1c(Cl)cc(Cl)cc1C=Nc1ccc(N2CCOCC2)cc1 | i | i | 60 | i | nt
